Assay results reported in ChEMBL document CHEMBL3988442, “University of Dundee, Small-Polar-MMV Screening Library” (2021).
For some of these results: Measured potencies and affinities stand elsewhere.

How the values were obtained:
Parameters in all cases: scale not given: direction of the effect not stated beside the values
[1] = biological target: Protein translocase subunit SecA (Escherichia coli (strain K12)) (UniProt P10408); assay: Assay to Identify E. coli SecA ATPase Inhibitors; type: functional; conditions: 30 µM
Sequence of Protein translocase subunit SecA (Escherichia coli (strain K12)) (P10408 whole entry): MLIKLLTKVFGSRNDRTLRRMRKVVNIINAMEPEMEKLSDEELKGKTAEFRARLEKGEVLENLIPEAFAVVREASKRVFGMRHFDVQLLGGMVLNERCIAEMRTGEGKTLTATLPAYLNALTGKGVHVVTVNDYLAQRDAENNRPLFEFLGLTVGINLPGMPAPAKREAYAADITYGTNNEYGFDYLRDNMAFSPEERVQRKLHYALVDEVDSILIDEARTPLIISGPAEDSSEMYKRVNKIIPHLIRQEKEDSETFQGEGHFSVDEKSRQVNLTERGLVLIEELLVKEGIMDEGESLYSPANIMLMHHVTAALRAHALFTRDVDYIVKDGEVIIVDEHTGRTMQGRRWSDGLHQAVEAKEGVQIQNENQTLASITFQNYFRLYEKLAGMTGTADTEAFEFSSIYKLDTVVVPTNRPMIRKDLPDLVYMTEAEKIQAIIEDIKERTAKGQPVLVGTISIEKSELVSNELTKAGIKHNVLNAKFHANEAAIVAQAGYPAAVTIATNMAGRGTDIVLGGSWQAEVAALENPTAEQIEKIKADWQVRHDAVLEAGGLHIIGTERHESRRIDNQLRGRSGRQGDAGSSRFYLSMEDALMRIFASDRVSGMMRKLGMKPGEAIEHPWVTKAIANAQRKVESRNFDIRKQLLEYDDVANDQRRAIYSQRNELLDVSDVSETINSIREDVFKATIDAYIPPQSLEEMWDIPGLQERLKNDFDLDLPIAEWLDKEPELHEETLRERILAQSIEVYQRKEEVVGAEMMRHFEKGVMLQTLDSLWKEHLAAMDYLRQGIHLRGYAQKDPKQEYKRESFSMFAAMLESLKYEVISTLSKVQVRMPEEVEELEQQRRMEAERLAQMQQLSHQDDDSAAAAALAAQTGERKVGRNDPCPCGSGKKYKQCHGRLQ

[2] = biological target: T1, Ubiquitin-activating enzyme e1, putative (Leishmania donovani (strain BPK282A1)) (UniProt E9BSI1); assay: Leishmania donovani Ubiquitin Activating Enzyme (LdE1); type: functional; conditions: 30 µM
T1 sequence (whole entry): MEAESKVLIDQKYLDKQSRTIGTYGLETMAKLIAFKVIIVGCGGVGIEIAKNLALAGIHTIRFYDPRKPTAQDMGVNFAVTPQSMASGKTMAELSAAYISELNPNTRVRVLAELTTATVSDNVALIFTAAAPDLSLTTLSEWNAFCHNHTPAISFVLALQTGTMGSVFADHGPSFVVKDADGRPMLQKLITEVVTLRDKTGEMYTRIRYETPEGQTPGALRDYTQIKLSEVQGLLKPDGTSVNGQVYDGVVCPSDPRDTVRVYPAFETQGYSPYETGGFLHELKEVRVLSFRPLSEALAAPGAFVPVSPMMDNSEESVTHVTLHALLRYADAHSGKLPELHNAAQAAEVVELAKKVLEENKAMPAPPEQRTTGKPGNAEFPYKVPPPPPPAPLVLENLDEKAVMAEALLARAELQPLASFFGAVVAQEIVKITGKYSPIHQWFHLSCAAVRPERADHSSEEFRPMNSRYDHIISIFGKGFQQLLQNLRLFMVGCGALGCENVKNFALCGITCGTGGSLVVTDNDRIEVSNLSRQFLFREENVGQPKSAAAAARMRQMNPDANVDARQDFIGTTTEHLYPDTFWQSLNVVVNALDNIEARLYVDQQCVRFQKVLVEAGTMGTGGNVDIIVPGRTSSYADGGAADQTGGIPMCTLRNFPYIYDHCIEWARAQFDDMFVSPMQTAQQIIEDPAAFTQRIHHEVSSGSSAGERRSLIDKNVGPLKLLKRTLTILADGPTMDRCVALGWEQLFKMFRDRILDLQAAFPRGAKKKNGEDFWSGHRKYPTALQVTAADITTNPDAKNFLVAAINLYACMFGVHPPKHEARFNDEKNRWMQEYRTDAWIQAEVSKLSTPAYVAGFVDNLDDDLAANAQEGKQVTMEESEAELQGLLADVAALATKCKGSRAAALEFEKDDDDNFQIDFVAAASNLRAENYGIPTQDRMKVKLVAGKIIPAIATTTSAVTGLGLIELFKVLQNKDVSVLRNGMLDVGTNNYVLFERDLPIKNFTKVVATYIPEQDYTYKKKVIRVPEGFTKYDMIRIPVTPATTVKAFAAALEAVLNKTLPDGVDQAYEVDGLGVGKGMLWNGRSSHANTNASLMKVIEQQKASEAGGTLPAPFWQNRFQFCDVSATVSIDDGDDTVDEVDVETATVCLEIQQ

[3] = biological target: AMP-activated protein kinase, AMPK (Homo sapiens) (UniProt P54646+O43741+P54619+Q9UGJ0+Q9Y478+Q13131+Q9UGI9); assay: AMP-dependent Kinase enzyme assay. An in vitro enzyme assay that detects ADP turnover that is directly proportional to AMPK activity. This uses naive AMPK that is activated during the assay with MK-8722; type: functional; conditions: 30 µM
[4] = biological target: Sialic acid-binding Ig-like lectin 9 (Homo sapiens) (UniProt Q9Y336); assay: Hs-Siglec9 ALPHAscreen SOP 20170721; conditions: 10 µM
Sequence of Sialic acid-binding Ig-like lectin 9 (Homo sapiens) (Q9Y336 whole entry): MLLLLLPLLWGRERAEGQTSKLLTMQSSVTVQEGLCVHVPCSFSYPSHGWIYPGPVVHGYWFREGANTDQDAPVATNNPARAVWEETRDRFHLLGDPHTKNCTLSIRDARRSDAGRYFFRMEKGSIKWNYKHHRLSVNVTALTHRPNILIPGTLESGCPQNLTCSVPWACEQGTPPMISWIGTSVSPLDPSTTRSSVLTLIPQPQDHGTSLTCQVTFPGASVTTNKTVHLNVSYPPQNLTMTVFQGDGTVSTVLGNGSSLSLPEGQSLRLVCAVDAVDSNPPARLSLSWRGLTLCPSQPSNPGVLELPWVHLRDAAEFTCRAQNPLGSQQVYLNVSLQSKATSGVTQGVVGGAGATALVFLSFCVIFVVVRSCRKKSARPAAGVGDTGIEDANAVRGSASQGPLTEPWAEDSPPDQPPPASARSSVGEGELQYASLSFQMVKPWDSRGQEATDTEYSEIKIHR

[5] = system: Trypanosoma cruzi; assay: Trypanosoma cruzi phosphomannomutase and mannose-1-phosphate guanylyltransferase assay; type: functional; conditions: 10 µM
[6] = biological target: T2, Arginase-2, mitochondrial (Homo sapiens) (UniProt P78540); assay: in vitro enzyme assay to detect the production of urea directly proportional to the activity of Arginase II; type: functional; conditions: 33.3 µM; also: in the data most compounds retested in dose-response had high values
T2 sequence (whole entry): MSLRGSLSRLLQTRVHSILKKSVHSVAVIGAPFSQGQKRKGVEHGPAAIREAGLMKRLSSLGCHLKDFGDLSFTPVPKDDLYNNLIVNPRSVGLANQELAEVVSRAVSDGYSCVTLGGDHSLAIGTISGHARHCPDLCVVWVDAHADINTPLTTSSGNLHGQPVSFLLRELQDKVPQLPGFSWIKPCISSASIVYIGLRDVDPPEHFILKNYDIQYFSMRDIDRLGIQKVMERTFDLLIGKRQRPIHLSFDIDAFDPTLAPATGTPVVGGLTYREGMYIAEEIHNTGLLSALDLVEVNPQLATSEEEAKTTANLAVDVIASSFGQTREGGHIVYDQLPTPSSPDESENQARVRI

[7] = biological target: T3, Proteasome subunit beta (Trypanosoma cruzi) (UniProt O96673); assay: Trypanosoma cruzi proteasome chymotrypsin-like activity (TcProtChymo) assay.; also: in the data most compounds retested in dose-response had high values; type: functional; conditions: 9.37 µM
T3 sequence (whole entry): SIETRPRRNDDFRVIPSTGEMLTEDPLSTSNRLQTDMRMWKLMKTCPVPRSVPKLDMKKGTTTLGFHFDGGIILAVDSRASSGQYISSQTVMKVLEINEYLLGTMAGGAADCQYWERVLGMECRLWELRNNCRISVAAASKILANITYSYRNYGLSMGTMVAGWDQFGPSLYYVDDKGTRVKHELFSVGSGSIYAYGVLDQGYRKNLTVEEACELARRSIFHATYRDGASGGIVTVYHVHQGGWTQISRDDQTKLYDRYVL

[8] = species on record: Homo sapiens; assay: To identify inhibition of the IFN signalling (Jak-Stat) pathway via expression of an eGFP reporter gene under the control of an IFN-stimulated response element (ISRE) containing MxA promoter.; type: functional; conditions: 30 µM
[9] = biological target: T4, Tyrosyl-tRNA synthetase, putative (Trypanosoma cruzi (strain CL Brener)) (UniProt Q4DSP6); assay: Trypanosoma cruzi tyrosyl tRNA synthetase (TcYRS) _High Tyrosine SOP; type: functional; conditions: 30 µM; also: in the data most compounds retested in dose-response had high values
T4 sequence (whole entry): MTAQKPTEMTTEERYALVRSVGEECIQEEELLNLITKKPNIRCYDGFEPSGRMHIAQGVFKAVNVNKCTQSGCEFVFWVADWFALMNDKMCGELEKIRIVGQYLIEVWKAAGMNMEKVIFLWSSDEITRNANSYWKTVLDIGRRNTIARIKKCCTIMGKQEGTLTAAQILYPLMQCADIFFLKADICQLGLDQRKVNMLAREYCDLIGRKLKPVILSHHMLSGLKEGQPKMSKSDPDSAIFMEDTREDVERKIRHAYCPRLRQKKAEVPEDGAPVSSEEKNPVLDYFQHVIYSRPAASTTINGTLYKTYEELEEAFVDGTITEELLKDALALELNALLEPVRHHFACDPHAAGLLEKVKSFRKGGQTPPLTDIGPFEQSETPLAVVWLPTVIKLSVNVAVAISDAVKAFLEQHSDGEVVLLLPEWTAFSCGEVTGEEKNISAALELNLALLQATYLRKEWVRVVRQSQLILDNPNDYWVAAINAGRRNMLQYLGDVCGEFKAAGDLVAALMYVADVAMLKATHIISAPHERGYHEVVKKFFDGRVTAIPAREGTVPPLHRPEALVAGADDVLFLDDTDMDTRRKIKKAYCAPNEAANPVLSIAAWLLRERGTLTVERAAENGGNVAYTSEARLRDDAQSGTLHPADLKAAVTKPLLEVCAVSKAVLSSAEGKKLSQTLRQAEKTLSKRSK

[10] = biological target: T4, Tyrosyl-tRNA synthetase, putative (Trypanosoma cruzi (strain CL Brener)); assay: Trypanosoma cruzi tyrosyl tRNA synthetase (TcYRS) SOP; type: functional; conditions: 30 µM
[11] = biological target: Chromo domain-containing protein 1 (Saccharomyces cerevisiae (strain ATCC 204508 / S288c) (Baker's yeast)) (UniProt P32657); assay: ScCHD-1 Enzyme Inhibition Assay; type: functional; conditions: 30 µM; also: in the data most compounds retested in dose-response had high values
Sequence of Chromo domain-containing protein 1 (Saccharomyces cerevisiae (strain ATCC 204508 / S288c) (Baker's yeast)) (P32657 whole entry, the tested form may be a part): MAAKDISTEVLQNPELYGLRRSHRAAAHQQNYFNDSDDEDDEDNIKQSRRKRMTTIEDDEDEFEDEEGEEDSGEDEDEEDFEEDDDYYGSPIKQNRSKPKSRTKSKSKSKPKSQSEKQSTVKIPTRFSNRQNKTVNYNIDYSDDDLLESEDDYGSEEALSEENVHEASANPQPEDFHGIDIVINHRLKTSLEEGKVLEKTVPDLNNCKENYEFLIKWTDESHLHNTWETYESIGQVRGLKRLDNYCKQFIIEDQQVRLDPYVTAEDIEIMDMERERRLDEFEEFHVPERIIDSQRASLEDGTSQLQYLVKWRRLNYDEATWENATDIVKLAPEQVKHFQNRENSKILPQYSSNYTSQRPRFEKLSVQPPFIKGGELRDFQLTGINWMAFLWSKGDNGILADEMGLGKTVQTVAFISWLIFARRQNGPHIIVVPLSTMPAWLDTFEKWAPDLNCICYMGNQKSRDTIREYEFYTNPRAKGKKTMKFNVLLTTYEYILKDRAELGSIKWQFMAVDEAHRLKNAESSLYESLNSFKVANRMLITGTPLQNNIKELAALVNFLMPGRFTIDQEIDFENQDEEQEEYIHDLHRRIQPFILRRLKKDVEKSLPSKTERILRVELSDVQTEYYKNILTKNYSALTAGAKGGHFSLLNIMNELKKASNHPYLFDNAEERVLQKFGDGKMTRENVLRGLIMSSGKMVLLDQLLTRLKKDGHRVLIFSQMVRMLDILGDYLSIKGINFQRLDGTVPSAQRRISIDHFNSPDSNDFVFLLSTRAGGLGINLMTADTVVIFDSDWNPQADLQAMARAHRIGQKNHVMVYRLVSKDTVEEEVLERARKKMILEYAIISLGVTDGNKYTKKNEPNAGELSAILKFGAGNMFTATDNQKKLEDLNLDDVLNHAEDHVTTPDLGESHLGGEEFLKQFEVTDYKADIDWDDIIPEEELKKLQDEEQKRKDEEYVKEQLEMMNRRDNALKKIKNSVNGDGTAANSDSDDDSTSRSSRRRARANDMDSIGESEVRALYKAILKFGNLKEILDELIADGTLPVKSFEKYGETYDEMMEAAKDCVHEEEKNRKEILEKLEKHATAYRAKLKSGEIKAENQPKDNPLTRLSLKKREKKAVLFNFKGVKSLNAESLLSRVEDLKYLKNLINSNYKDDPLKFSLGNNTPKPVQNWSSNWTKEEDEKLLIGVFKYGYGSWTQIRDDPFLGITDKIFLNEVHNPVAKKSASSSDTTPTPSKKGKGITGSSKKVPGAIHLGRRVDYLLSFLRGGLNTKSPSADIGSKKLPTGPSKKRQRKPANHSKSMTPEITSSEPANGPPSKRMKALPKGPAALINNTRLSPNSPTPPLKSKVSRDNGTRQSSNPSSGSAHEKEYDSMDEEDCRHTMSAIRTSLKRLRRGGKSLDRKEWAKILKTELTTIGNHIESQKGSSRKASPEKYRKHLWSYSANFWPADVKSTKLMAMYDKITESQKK

| Structure (SMILES) | Percent Effect [1] [%] | Percent Effect [2] [%] | Percent Effect [3] [%] | Percent Effect [4] [%] | Percent Effect [5] [%] | Percent Effect [6] [%] | Percent Effect [7] [%] | Percent Effect [8] [%] | Percent Effect [9] [%] | Percent Effect [10] [%] | Percent Effect [11] [%] |
| --- | --- | --- | --- | --- | --- | --- | --- | --- | --- | --- | --- |
| CCS(=O)(=O)N1CCC[C@]2(C(=O)N(C)C)CN(c3ncccn3)C[C@@H]2C1 | 2.18 | 10.7 | 3.9 | 3.64 | 0.193 | -53.9 | 7.52 | -10.8 | 3.12 | 22.5 | -10.2 |
| O=C(Cc1ccc2c(c1)OCCO2)NC1CCN(CC(F)F)CC1 | -6.42 | 7.79 | 6.85 | 8.97 | -3 | 0 | 6.93 | -4.72 | 3.88 | 9.76 | -6.97 |
| O=C1O[C@@H]2CN(Cc3cccc(F)c3)C[C@@H]2N1CCCN1CCOCC1 | -1.1 | 10.7 | 4.3 | 9.62 | 2.82 | 12.5 | 21.3 | 9.55 | 3.83 | 21 | -10.6 |
| Cc1cccn2c(=O)cc(OC(=O)c3ccccc3)nc12 | 1.09 | 0 | 45.4 | -1.9 | -4.97 | -14.2 | 5.27 | -1.07 | 0 | 0 | -3.23 |
| NC(=O)c1ccc2c(c1)nc1n2CCN(Cc2ccccc2)C1 | -6.79 | 15.8 | 5.45 | 5.68 | 3.8 | -20.1 | 12 | 5.05 | 4.25 | 10.4 | 6.79 |
| CN(Cc1cc(-c2ccccc2)no1)C1CCCN(c2cccnn2)C1 (configuration not stated) | -6.51 | -20.8 | 0.498 | 15.7 | -3.93 | -3.2 | 2.37 | 7.74 | 15.5 | 14.6 | 18.5 |
| COc1ccc(OCC(=O)NC(C)c2ccccc2)c(C(=O)O)c1 (configuration not stated) | -7.92 | 0 | -0.906 | 3.42 | -4.4 | -0.744 | 6.78 | -2.11 | -1.07 | -1.24 | -2.92 |
| O=C(C[C@@H]1COC[C@H]2CN(Cc3ccncc3)C[C@@H]12)N1CCOCC1 | -1.31 | 12 | -1.49 | 2.73 | -6.88 | -17.4 | 10.5 | -2.62 | 0 | 2.56 | -5.74 |
| CC(=O)N1CCCC1c1cccc(Cc2ccc(F)cc2)n1 (configuration not stated) | -4.97 | 5.33 | 10.8 | 3.6 | 5.91 | -0.233 | 5.37 | 15.6 | 4.25 | 8.97 | 1.18 |
| CCc1n[nH]c(C2CN(C(=O)c3ccsc3)CCO2)n1 (configuration not stated) | -3.58 | 0 | 6.15 | 8.54 | -0.686 | 4.84 | 6.39 | 4.84 | -2.86 | -2.35 | -13.8 |
| CC(C)(C)c1nnc(CN2CCN(S(C)(=O)=O)CC2)o1 | -2.63 | 13.5 | -2.69 | 19.5 | 3.48 | 1.43 | 12.1 | 5.81 | 2.65 | 12.2 | -3.73 |
| CC(C)C(=O)NCCCn1ncc2c(Cl)cccc21 | -4.7 | 10.4 | 1.13 | 17.2 | 5.61 | -8.28 | 4.33 | -1.52 | 5.38 | 11.1 | -3.62 |
| CC(O)CN1CCC(CNCc2cccc(OC(C)C)c2)CC1 (configuration not stated) | -8.77 | 8.11 | -23.9 | 28.4 | 8.21 | -9.22 | 1.26 | 9.15 | 6.4 | 23.5 | -14.8 |
| CC1COCCN1Cc1nc(-c2cccc(Br)c2)no1 (configuration not stated) | -3.43 | 13.5 | 7.49 | 1.61 | -8.4 | 2 | 17.7 | 24.7 | 0.493 | 1.24 | -8.7 |
| Cn1cnc2c1CCN(Cc1noc(-c3ccccc3)n1)C2 | -4.07 | 15.8 | -9.94 | 14.2 | 3.08 | -2.52 | 1.27 | -13.4 | 6.4 | 11.1 | 0.774 |
| CC(C)Cc1cc(NC(=O)c2ccc[nH]2)n(C)n1 | -5.53 | 5.2 | 3.29 | 6.59 | -5.24 | -5.34 | -0.169 | 0.305 | 5.83 | 14.6 | -7.26 |
| CC(=O)Nc1nc(C(=O)Nc2ccc(F)cc2)cs1 | -2.09 | 15.6 | 28 | -6.42 | -1.86 | -15.4 | 16.7 | 8.03 | 7.62 | 18.8 | 3.31 |
